Screening results (PubChem BioAssay)
DT40 TDP1 no CPT: qHTS for Inhibitors of human tyrosyl-DNA phosphodiesterase 1 (TDP1): qHTS in cells in absence of CPT; DT40 Tdp1-/- hTDP1 cells, no CPT, ATP luminescence, 48 h; Potency, µM (highest dose often 46.2 µM), for the others: at the top dose activity change, negative = growth inhibition, hits mostly inhibitors; actives 15% (n = 420,000); also: nearly all actives have a fitted effect of over 55% in size
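Chicken DT40 Tdp1-/- cells stably complemented with human TDP1 were seeded at 400 cells/well with DMSO in place of 20 nM camptothecin. After compound pinning, cells grew at least 48 hr at 37 °C; viability read by CellTiter-Glo luminescence.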
ALOX12 inh: inhibitors of human 12S-lipoxygenase ALOX12; P18054; purified 12hLO, xylenol orange hydroperoxide absorbance; Potency, µM (series often up to 108 µM), for inactives: top-dose activity change, negative = inhibition, hits mostly inhibitors; actives 1.1% (n = 580,000)
Target sequence (P18054 whole entry, looked up): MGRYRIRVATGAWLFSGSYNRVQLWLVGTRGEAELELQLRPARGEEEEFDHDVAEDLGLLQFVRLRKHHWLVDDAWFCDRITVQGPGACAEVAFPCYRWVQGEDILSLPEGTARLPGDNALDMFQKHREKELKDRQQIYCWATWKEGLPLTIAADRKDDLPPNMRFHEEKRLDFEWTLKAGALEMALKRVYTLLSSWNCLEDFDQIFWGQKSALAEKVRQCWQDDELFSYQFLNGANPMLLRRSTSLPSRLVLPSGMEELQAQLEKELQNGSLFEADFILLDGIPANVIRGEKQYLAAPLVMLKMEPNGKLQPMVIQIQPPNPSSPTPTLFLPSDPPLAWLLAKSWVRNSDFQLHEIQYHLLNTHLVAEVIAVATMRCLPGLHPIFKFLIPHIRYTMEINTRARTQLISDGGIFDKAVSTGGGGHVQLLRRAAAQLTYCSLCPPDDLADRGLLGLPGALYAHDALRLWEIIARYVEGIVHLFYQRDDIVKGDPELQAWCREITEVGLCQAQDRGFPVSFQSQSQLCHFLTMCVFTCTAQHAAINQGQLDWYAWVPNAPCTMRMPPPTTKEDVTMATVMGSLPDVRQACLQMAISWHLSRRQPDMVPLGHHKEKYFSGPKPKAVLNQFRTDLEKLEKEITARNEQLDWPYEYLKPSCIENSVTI
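Purified human 12hLO (150 nM final) in 25 mM Hepes, 0.01% Triton X-100, pH 7.0 was preincubated 15 min at room temperature with compound. Then 40 uM arachidonic acid was added, 30 min. Hydroperoxide was read by Fe-XO absorbance ratio 573/405 nm.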
DT40 TDP1 CPT: growth inhibition of DT40 Tdp1-/-;hTDP1 cells with camptothecin (screen for TDP1 inhibitors); chicken DT40 Tdp1-/-;hTDP1 cells + 20 nM CPT, ATP luminescence, 48 h; Potency, µM (doses to about 46.2 µM), inactives show at the highest dose activity change, negative = growth inhibition, actives largely listed as inhibitors; actives 12% (n = 420,000); also: nearly all actives have a fitted effect of over 55% in size
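Chicken DT40 Tdp1-/- cells stably complemented with human TDP1 were seeded at 400 cells/well in medium containing 20 nM camptothecin, exposed to pin-transferred compounds, and grown at 37 °C for at least 48 hr. Viability was read as ATP luminescence.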
RORg inh: ROR gamma (mouse) transcription inhibition. AID 2551. P51450. Potency, µM (titrated, usually from 53.6 µM), for inactives: top-dose activity change, negative = inhibition, usual class: inhibitors. actives 5.4% (n = 310,000). Drosophila S2 Gal4-RORgamma UAS-luciferase reporter, 20 h; also: nearly all actives have a fitted effect of over 60% in size
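Luminescence from a UAS-regulated Photinus luciferase reporter in stably transfected Drosophila Schneider cells is measured; decreased signal marks ROR gamma inhibition. Fusion expression is induced by 700 uM copper sulfate for 20 hr.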
ELG1 repair inh: blocks ELG1-dependent DNA repair in HEK293T cells. AID 504467. HEK293T ELG1-luciferase reporter, luminescence, 16 h; DNA damage induced by 5-fluorouridine. actives 2.3% (n = 330,000). Potency, µM (highest dose often 46.1 µM), for the others: at the top dose activity change, negative = inhibition, most hits filed as inhibitors; also: nearly all actives have a fitted effect of over 55% in size
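In this reporter screen, reduction of luminescence relative to DMSO vehicle indicated activity. Compounds and 5-fluorouridine were added together to 2,000 cells per well, incubated for 16 hr at 37 °C, then developed with ONE-Glo.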
VP16 counter: counter-screen for ROR gamma inhibitors: Gal4-VP16 reporter | Drosophila S2 Gal4-VP16 UAS-luciferase, luminescence, 20 h | Potency, µM (doses to about 53.6 µM), for inactives: at the highest dose activity, negative = inhibition, usual class: inhibitors | actives 3.5% (n = 310,000) | AID 2546;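 also: Gal4-VP16 expression switched on by copper sulfate through the metallothionein promoter; nearly all actives have a fitted effect of over 50% in size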
* = called active by the depositor; u = inconclusive; x = not tested or not shown; [ ] = another dose, or the depositor's remark. In the library only some 15% were active in any assay of this set; here they are far more common. Calls follow the shape of the dose curve; as a rule, active = well fitted curve in the direction sought with a large enough effect; inconclusive = small, poorly fitted or top-dose-only effect, or another doubt; inactive = no such curve, though single readings can be large; an effect the other way counts as inactive or inconclusive. % is scaled to controls: 0 for no effect and ±100 for the full control effect; potency is read from the fitted curve at half-maximal effect.

SMILES | DT40 TDP1 no CPT | ALOX12 inh | DT40 TDP1 CPT | RORg inh | ELG1 repair inh | VP16 counter
CN1CCN(CC(=O)Nc2cc(S(=O)(=O)N3CCOCC3)ccc2Cl)CC1 | 1% | -9% | -21% | x | 25% | x
COc1ccc(C(=O)n2nnc3ccccc32)cc1OC | -27% | -8% | u | u | -13% | -5%
Cn1sc2ccccc2c1=O | 1.6µM* | -35% | 2.3µM* | x | x | x
COc1ccc(C2c3[nH]c4ccccc4c3CCN2Cc2cccn2-c2ncccn2)cc1C (centres undefined) | 16µM* | -8% | 15µM* | u | 21µM* | u
O=C(COc1cccc(-c2nnc3n2CCCC3)c1)Nc1ccc(Br)cc1 | x | -1% | x | x | x | x
COc1ccc2cc(/C=C/C(=O)c3cccs3)ccc2c1 | x | 34% | x | x | x | x
CC1CCCCC1NC(=S)NC(=O)c1sc2ccccc2c1Cl (centres undefined) | u | -9% | -24% | -9% | 26% | 6%
CCOC(CNC(=O)c1cccn2c(=O)c3cc(Cl)ccc3nc12)OCC | 13µM* | 7% | 12µM* | -25% | 23µM* | 1%
O=C(CSc1ccccn1)N/N=C/c1cc([N+](=O)[O-])ccc1O | u | -15% | u | 2µM* | 16µM* | 7.1µM*
N#Cc1ccc(S(=O)(=O)N2CCN(c3nc(-c4cccs4)nc4ccccc34)CC2)cc1 | u | 5% | u | x | x | x
COc1ccccc1NS(=O)(=O)c1cccc(C(=O)N2CCCCCCC2)c1 | u | -4% | u | x | -2% | x
COc1ccc(/C=N/NC(=O)c2sccc2OCc2ccc(F)cc2)cc1OC | 23µM* | 46% | 16µM* | 10% | u | 3%
O=C(c1cn(Cc2ccccc2)nc1-c1cccnc1)N1CCN(Cc2ccccc2)CC1 | -12% | u | u | x | -9% | x
COc1cccc(C(=O)N2CCc3c([nH]c4ccccc34)C2c2ccc(SC)cc2)c1 (centres undefined) | u | -19% | u | x | x | x
Cc1ccc(C2Cn3nnc(C(=O)N4CCN(C(=O)c5cccc(F)c5)CC4)c3CO2)cc1 (centres undefined) | x | -14% | x | x | x | x
COc1ccc(-c2cnc3c(-c4ccc(F)cc4)cnn3c2N)cc1 | 0% | 6% | -12% | -33% | u | 17%
COc1ccc(CCNC(=O)CSc2nc3nc(C)c(Cc4ccc(C)cc4)c(C)n3n2)cc1OC | 21µM* | -3% | u | x | x | x
O=c1[nH]c(C2CCN(S(=O)(=O)c3ccccc3F)CC2)nc2c1nnn2Cc1ccc(OC(F)(F)F)cc1 | u | 44% | u | 37% | 18µM* | -14%
O=C(N=Nc1c(O)[nH]c2ccccc12)c1ccc(CN2CCOCC2)cc1 | u | -3% | -27% | -3% | 11% | -8%
Cc1nc(COc2ccccc2C(=O)N2CCC(C)CC2)no1 | x | 43% | x | x | x | x
Cc1ccc(S(=O)(=O)N2CC3(O)CN(C(=O)OC(C)C)N(C(=O)OC(C)C)CC3(OC(=O)NC3CC3)C2)cc1 (centres undefined) | u | -8% | u | x | x | x
COC(=O)c1sc2nc(CN(C)Cc3ccc(F)cc3)[nH]c(=O)c2c1C | x | -2% | x | x | x | x
COc1ccccc1/C=C1\SC(=S)N(CCC(=O)NC2=NCCS2)C1=O | 1% | -16% | 1% | 4.5µM* | -11% | -7%
C[C@H](NC(=O)c1ccco1)C(=O)Nc1nc(-c2ccccn2)cs1 | 13µM* | -2% | u | x | x | x
Cc1ccc(/C=C2/CNC/C(=C\c3ccc(C)cc3)C2=O)cc1 | x | u | x | 3.5µM* | x | 7.1µM*
Cc1nnc([C@@H]2CC(F)(F)CN2C(=O)c2nn(C)c3ccccc23)o1 | x | 60% | x | x | x | x
Cc1cc(C)cc(NC(=O)Nc2ccc(-n3ccc(C(F)(F)F)n3)cc2)c1 | 21µM* | 2% | u | 29% | u | -9%
CCOc1nc(-c2ccccc2O)nc2ccccc12 | -18% | 6% | -1% | 11% | 10% | 1%[0.365 µM]
